# Reference: PMC4336329 (PLoS ONE, 2015)
# Among all 310,000 compounds or so, about 14,000 (4.5%) showed an effect of 50% or more. Effects have a minus sign here. This is one part of a sample in which strong results are shown more often than they occur.
# Biological target: human ether-à-go-go-related gene (hERG) potassium channel (human, UniProt Q12809)
# Experiment: primary screen, population patch clamp on CHO cells stably expressing hERG; higher = less effect of the substance
# 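Note: peak tail current of the secondary pulse compared with the same well before compound.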
# Chain of human ether-à-go-go-related gene (hERG) potassium channel (Q12809 whole entry, looked up): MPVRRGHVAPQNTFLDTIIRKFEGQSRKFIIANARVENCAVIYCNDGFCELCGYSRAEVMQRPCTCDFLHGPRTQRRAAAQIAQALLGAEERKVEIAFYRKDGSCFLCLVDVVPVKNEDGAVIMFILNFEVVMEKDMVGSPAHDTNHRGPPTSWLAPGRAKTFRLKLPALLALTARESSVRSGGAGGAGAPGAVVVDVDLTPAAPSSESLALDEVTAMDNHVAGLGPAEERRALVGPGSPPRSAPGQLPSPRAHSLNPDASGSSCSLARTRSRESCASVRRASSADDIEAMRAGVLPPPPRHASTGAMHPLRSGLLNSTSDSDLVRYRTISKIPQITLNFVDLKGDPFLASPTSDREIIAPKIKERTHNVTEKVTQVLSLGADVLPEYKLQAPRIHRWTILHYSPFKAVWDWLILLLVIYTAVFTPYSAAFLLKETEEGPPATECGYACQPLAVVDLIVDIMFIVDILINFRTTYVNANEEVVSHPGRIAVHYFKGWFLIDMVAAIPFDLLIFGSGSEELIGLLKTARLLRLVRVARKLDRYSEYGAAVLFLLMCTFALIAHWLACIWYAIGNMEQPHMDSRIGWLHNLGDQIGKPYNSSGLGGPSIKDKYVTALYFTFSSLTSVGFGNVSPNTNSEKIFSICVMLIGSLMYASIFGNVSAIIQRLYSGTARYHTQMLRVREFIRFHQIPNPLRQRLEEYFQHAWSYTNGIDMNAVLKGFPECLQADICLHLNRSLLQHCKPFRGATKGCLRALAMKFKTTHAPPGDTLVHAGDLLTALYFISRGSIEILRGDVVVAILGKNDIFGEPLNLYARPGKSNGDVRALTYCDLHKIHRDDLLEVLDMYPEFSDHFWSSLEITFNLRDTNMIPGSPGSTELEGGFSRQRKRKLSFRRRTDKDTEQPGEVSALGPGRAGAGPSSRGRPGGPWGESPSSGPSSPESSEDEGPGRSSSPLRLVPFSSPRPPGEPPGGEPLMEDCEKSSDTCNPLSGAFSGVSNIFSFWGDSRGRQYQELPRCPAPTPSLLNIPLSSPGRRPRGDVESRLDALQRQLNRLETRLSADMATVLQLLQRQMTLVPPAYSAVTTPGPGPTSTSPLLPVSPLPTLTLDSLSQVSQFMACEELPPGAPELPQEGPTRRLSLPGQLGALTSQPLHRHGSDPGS
row,SMILES,"hERG current change (%, negative = inhibition) at 10uM [%]"
1,COCCNC(=O)c1cc2sc3ccccc3c2s1,-8.28
2,O=C(Nc1ccccc1N1CCOCC1)c1cccnc1,15
3,COCCNC(=O)c1ccc2c(=O)n(Cc3ccco3)c(SCC(=O)NC3CCCCC3)nc2c1,-47.1
4,CCCS(=O)(=O)N1CCC(C(=O)NCCN2CCCC2)CC1,-7.65
5,COc1ccc(CN2CC(C(=O)NCCC(C)C)CC2=O)cc1 (stereo not drawn),10.5
6,CCn1c(CSc2nc(C)cc(C)n2)nnc1SCC(=O)Nc1nc(-c2ccccc2)cs1,-9.09
7,CC(C)(C)NCc1cc(Cl)ccc1OCc1cccs1.Cl,-32.5
8,COc1ccc(S(=O)(=O)N(Cc2ccccc2)c2ccccc2C(=O)O)cc1,31.8
9,CCOc1ccc(N(CC(=O)Nc2ccccc2C(=O)NC(C)CC)S(C)(=O)=O)cc1 (stereo not drawn),-13.3
10,CN(C(=S)Nc1ccc(Oc2ccccc2)cc1)c1ccc(O)cc1,-6.93
11,Cc1ccc(C2CC(c3cccs3)=NN2C(=O)CSc2nc(=O)n3ccc(C)cc3n2)cc1 (stereo not drawn),-46.3
12,CCCCN=C(NNc1ccc(Br)cc1)C(=O)OCC,3.69
13,CC(C)C(=O)Nc1nc2cc3c(cc2s1)OCCO3,-4.59
14,COc1nnc(-c2ccc(C)c(S(=O)(=O)N(C)C)c2)c2ccccc12,-77.6
15,Cc1cccn2c(=O)c3cc(C(=O)O)n(C)c3nc12,6.65
16,Cc1ccc2nc3c(cc(C#N)c(=N)n3Cc3cccnc3)c(=O)n2c1,-60.4
17,Cc1cccc(CC(=O)N2CCN=C2SCc2ccc([N+](=O)[O-])cc2)c1,-11.8
18,COc1ccc(-c2nc(CN3CCN(c4ncnc5ccccc45)CC3)c(C)o2)c(OC)c1,-66.8
19,Cc1cccc(CN2CCC(C(=O)Nc3ccc(Oc4cccnc4)cc3)CC2)c1,-14
20,O=C(CSc1nnnn1-c1cccc2ccccc12)Nc1ccc(N2CCOCC2)c(Cl)c1,2.68
21,Cc1nc(-c2ccccc2)nn1-c1ccc([N+](=O)[O-])cc1,-26.2
22,Cc1nc(NC(CC(C)C)C(=O)O)c2nc(C)oc2n1 (stereo not drawn),-3.03
23,CC/C(=N\N=C1\SC(C)C(=O)N1Cc1ccco1)c1ccccc1 (stereo not drawn),4.18

row,SMILES,"hERG current change (%, negative = inhibition) at 10uM [%]"
1,COCCNc1nc(SCC(=O)N2CCN(c3ccccc3)CC2)nc2ccccc12,-86.9
2,CCN(CC)CCCNc1nc(-n2nc(C)cc2C)nc2sc3c(c12)CC(C)(C)OC3,-23
3,CSc1ccc(CN(C)CC(=O)Nc2ccccc2Br)cc1,17.3
4,COCCCNC(=O)CCc1c(C)nc2c(c(C)nn2-c2ccc(C)cc2)c1C,-7.71
5,COc1ccc(Cl)cc1NC(=O)CN(C)C(=O)CCNC(=O)c1ccccc1OC,-9.08
6,CCC(C)c1ccc2oc(-c3ccc(NC(=O)c4ncn[nH]4)cc3)nc2c1 (stereo not drawn),-1.89
7,O=c1c(Cl)c(NCc2ccccc2Cl)cnn1C12CC3CC(CC(C3)C1)C2,-5.06
8,COc1ccc2ccc(OCC(=O)N3c4ccccc4NC(=O)CC3C)cc2c1 (stereo not drawn),-21.2
9,COc1ccc(CN2CCC(C(=O)Nc3ccc(Oc4cccnc4)cc3)CC2)cc1,-69.3
10,O=c1cc[nH]c2c(C(F)(F)F)cccc12,-0.945
11,Cc1[nH]c2ccccc2c(=O)c1CN1CCCCCC1,-7.41
12,O=C(O)CCCNC(=O)/C(=C\c1ccccc1F)NC(=O)c1ccccc1,13.4
13,O=C(COC(=O)c1cccnc1Nc1cccc(C(F)(F)F)c1)NC1CCS(=O)(=O)C1 (stereo not drawn),-16.1
14,O=C(NCCN1C(=O)S/C(=C\c2cccnc2)C1=O)c1cc(S(=O)(=O)N2CCOCC2)ccc1F,-59
15,CCCn1cc(CN2CCCC(C(=O)c3cccc(OC)c3)C2)c(C)n1 (stereo not drawn),-51
16,Cc1ccc(C(=O)c2ccc(C(F)(F)F)cc2)cc1,7.79
17,CCOC(=O)C1=C(COC(=O)c2ccc([N+](=O)[O-])o2)NC(=O)NC1C (stereo not drawn),-7.36
18,CCOC(=O)c1cc(-c2ccccc2)n(CCC(=O)N2CCN(c3ccc(OC)cc3)CC2)c1C,-25.5
19,C=CCn1c(SCC(=O)Nc2ccc(N3CCOCC3)cc2)nnc1-c1ccco1,2.29
20,CCOc1ccc(CN2CCN(CC(O)Cn3c4ccccc4c4ccccc43)CC2)cc1 (stereo not drawn),-70.9
21,COc1ccc(OC(=O)c2cccc([N+](=O)[O-])c2)c(C(=O)/C=C/c2cccs2)c1,3.99
22,O=C(Nc1nccs1)c1ccc(S(=O)(=O)N2CCCCC2)cc1,3.29
